The whole screen tested about 400,000 compounds, of which about 2,100 (0.53%) were called active. Inconclusive results (about 14%) are left out. The sample holds actives, similar compounds and a random draw of the others, so the mix is not that of the screen. No rule for the calls is given here.
Biological target: Ataxin-2 (Homo sapiens) (UniProt Q99700)
Assay: qHTS for Inhibitors of ATXN expression.
Format: functional

Ataxin-2 (Homo sapiens), sequence (Q99700 whole entry): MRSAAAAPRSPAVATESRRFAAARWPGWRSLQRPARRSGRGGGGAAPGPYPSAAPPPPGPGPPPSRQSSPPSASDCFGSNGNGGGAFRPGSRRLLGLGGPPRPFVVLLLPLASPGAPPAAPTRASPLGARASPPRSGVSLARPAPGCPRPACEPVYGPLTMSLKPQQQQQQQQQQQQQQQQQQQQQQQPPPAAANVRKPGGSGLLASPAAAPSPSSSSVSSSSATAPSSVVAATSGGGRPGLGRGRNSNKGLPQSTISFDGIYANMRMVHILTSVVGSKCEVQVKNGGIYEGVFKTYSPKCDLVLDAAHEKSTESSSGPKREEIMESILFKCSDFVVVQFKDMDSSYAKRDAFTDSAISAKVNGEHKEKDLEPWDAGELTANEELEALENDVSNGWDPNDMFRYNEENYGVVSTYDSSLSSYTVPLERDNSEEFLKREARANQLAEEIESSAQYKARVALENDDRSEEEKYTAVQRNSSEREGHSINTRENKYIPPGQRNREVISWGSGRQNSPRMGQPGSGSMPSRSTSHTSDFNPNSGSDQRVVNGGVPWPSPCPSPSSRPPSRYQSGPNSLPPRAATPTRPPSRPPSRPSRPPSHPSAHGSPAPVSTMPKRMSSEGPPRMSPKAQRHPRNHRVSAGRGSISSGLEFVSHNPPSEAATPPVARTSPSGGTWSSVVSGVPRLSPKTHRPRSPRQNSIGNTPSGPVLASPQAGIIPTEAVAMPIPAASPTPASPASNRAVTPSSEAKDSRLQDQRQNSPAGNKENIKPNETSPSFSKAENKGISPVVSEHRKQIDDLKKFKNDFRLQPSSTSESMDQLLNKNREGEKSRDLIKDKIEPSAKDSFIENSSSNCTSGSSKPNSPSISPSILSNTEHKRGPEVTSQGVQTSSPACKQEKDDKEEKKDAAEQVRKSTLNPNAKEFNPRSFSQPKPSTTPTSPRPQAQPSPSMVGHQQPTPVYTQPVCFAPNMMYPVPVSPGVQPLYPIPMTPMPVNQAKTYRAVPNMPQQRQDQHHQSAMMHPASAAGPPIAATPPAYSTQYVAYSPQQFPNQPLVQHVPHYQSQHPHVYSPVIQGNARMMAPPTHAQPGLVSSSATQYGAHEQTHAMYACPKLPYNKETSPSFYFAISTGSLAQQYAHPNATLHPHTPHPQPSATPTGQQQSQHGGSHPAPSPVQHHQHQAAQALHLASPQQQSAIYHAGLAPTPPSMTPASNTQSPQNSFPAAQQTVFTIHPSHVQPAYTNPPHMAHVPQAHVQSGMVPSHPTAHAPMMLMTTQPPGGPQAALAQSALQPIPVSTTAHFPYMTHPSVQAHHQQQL

SMILES	Potency
Cc1cccc(N2C(=O)c3cccc4c(N(C)CCO)ccc(c34)C2=O)c1	inactive
CCc1nnc(NS(=O)(=O)c2ccc(N/C=C\C(=O)c3cccc(OC)c3)cc2)s1	inactive
COc1ccc(Nc2c3c(nc4ccccc24)CCC3)cc1Cl	28.2 µM (active)
COc1cccc(-c2ccc3c(N)c(C(=O)Nc4ccccc4C)sc3n2)c1	inactive
CCCOc1ccc(/C=N/Nc2cccc([N+](=O)[O-])c2)c(O)c1	inactive
COc1ccc(C2C3=C(CCCC3=O)N(CC(=O)O)C3=C2C(=O)CCC3)cc1	inactive
CC1=CC(=C(C#N)c2nc3ccccc3s2)C=C(C)N1c1ccc(F)cc1F	inactive
O=C(CSc1cn(CCNC(=O)c2cccc(C(F)(F)F)c2)c2ccccc12)Nc1ccc2c(c1)OCCO2	35.5 µM (active)
COc1ccc(/N=C/C2=C(O)c3c(sc(C)c3C)N(C)S2(=O)=O)cc1	inactive
CSc1c(C#N)c(O)nc2c1CCc1ccccc1-2	inactive
Fc1ccc(NC(S)=Nc2nccs2)cc1	inactive
CN(C)c1ccnc2sc(C(=O)c3ccc(Br)cc3)c(N)c12	inactive
O=C(Cn1ncc(Cl)c(Cl)c1=O)N1CCc2ccccc21	7.52 µM (active)
Cc1cc(C)c(C(=O)COC(=O)C2CCN(c3ccc(C(F)(F)F)cn3)CC2)c(C)c1	inactive
Cc1ccc2c(c1)[nH]c1c(N3CCN(Cc4ccccc4)CC3)ncnc12	11.2 µM (active)
COc1ccccc1Oc1ccc(N/C=C/C(=O)c2ccco2)cc1	inactive
COc1ccc(-n2nc3ccc(N)cc3n2)cc1	inactive
Cc1ccc(OCC(=O)N2CC(C)OC(C)C2)c([N+](=O)[O-])n1 (configuration not stated)	inactive
CC(C)(C)C(=O)/C=c1\s/c(=C\c2ccc(-c3ccc([N+](=O)[O-])cc3)o2)c(=O)n1CC(=O)NC(N)=O	inactive
O=C(O)c1ccc(NC2=C/C(=N/S(=O)(=O)c3cccs3)c3ccccc3C2=O)cc1	22.4 µM (active)
COc1cc2c(cc1OC)C(c1ccccc1Cl)N(C)CC2 (configuration not stated)	inactive
COc1ccccc1/C=C/CN1CCC(CO)(Cc2ccccc2)CC1	inactive
COC(=O)c1ccc(N2C(c3cc(OC)cc(OC)c3)=Cc3ccc(-c4cccnc4)cc3C2CC(=O)C2CC2)cc1 (configuration not stated)	inactive
Cn1c(SCC(=O)NCC2CCCO2)ncc(C(=O)Nc2ccc(Cl)cc2)c1=O (configuration not stated)	35.5 µM (active)
Cc1cccc(N/N=C(\C=O)C(=O)c2ccc(Br)cc2)c1	31.6 µM (active)

SMILES	Potency
CCCn1c(CC)nc([N+](=O)[O-])c1S(=O)(=O)c1ccccc1	35.5 µM (active)
Cc1cccc(C(=O)/N=c2/c(C#N)cc3c(=O)n4cccc(C)c4nc3n2Cc2ccco2)c1	inactive
CC[C@@H]1C(c2cccc(Cl)c2)=NN(c2ccc(Br)cc2)[C@H]1C(=O)N1CCOC1=O	inactive
Cc1onc(-c2ccccc2)c1C(=O)OCCOc1ccccc1F	inactive
COc1cc(CNC(C)(C)CO)cc(Br)c1OCc1ccccc1	inactive
O=C(O)c1cc(Cl)ccc1-c1ccc(/C=C/c2cc(C(F)(F)F)nc(O)n2)o1	inactive
O=[N+]([O-])c1ccc(C2=CSC3=NCCN23)cc1	inactive
CSCCC(NC(=O)COc1ccccc1)C(=O)N(C)Cc1ccc(Cl)cc1Cl (configuration not stated)	inactive
CC(C)C[C@H](NC(=O)c1[nH]cnc1C(=O)N[C@@H](Cc1ccccc1)C(=O)OC(C)(C)C)C(=O)OC(C)(C)C	25.1 µM (active)
CN1CCN(c2nc(-c3ccc(Cl)cc3)nc3ccccc23)CC1	inactive
CCCCOc1ccc(C(=O)C(CN2CCOCC2)c2ccccc2)cc1 (configuration not stated)	39.8 µM (active)
CCOc1ccccc1NC(=O)CCS(=O)(=O)c1ccc(OC)cc1	inactive
Cc1nnc(N2CCCC(C(=O)Nc3cc(F)ccc3F)C2)c2nn(-c3ccccc3)c(C)c12 (configuration not stated)	35.5 µM (active)
CCOC(=O)c1cc2c(=O)n3ccccc3nc2n(Cc2ccco2)/c1=N\C(=O)c1c(F)cccc1Cl	inactive
COc1ccc(OCC(O)CNC(=O)c2c(-c3ccccc3)noc2C)cc1 (configuration not stated)	inactive
CC[C@]12c3[nH]c4ccc(Cl)cc4c3CCN1C(=O)[C@@H](CC(=O)NC/C=C(\C)CCC=C(C)C)C[C@@H]2C(=O)N1CCN(C(=O)C2CC2)CC1	25.1 µM (active)
CCCCCC(=O)N[C@@H](c1ccccc1)[C@@H](O)C(=O)O[C@H]1C[C@@]2(O)[C@@H](OC(=O)c3ccccc3)C3[C@](C)(C(=O)[C@H](OC(C)=O)C(=C1C)C2(C)C)[C@@H](O)C[C@H]1OC[C@@]31OC(C)=O (some centres not stated)	6.31 µM (active)
Cc1cccc(N2CCN(S(=O)(=O)c3cccs3)CC2)c1C	inactive
COc1cc(CC(=O)OCC(=O)N2CCCCC2C)cc(OC)c1OC (configuration not stated)	inactive
O=C(N/N=C/c1cn(CCOc2ccccc2)c2ccccc12)c1ccncc1	inactive
Cc1ccc(C)c(OCCn2c(C3CC(=O)N(Cc4ccc(F)cc4)C3)nc3ccccc32)c1 (configuration not stated)	39.8 µM (active)
CCCn1nc(NC(=O)COC)c2cc3cccc(C)c3nc21	inactive
CCOC(=O)c1cc2c(=O)n3ccccc3nc2n(C(C)C)/c1=N/C(=O)c1c(-c2ccccc2Cl)noc1C	inactive
CCc1cccc2sc(N3CCN(C(=O)c4ccc([N+](=O)[O-])o4)CC3)nc12	39.8 µM (active)
N#Cc1c(C(F)(F)F)cc(O)n2c1nc1ccccc12	inactive

SMILES	Potency
CC(=O)Nc1sc2c(c1C(N)=O)CCN(Cc1ccccc1)C2	inactive
N#Cc1c(N)n(-c2cccc(C(=O)O)c2)c2nc3ccccc3nc12	inactive
CCN(CC)c1ccc(/C=C(\C#N)c2ccccn2)cc1	inactive
O=C(CCc1ccccc1)NC(NC(=S)Nc1ccc(Cl)cc1)C(Cl)(Cl)Cl (configuration not stated)	39.8 µM (active)
Cc1cccn2c(=O)c3cc(C(=O)NCc4ccc(F)cc4)c(=N)n(CC4CCCO4)c3nc12 (configuration not stated)	inactive
CC1(C)CCCN(C(=O)c2ccc3c(c2NCCO)C(=O)c2ccccc2C3=O)C1	20 µM (active)
Cc1cc(N2CCCC2)c(F)cc1/C=C\[N+](=O)[O-]	inactive
CCOc1ccc2nc(N3C(=O)/C(=C/c4ccc(Cl)cc4)NC3=S)sc2c1	inactive
CNC(=O)/C(C#N)=C/c1c(N2CCN(c3cccc(Cl)c3)CC2)nc2c(C)cccn2c1=O	inactive
CCC(=O)NCCCc1nc2ccccc2n1Cc1ccccc1F	inactive
CN(C)c1ccc(/C=C2\Oc3ccc(C#Cc4cccc(N)c4)cc3C2=O)cc1	inactive
Cc1ccc(NC(=O)CCS(=O)(=O)c2ccccc2)cc1S(=O)(=O)N1CCOCC1	inactive
CCn1nc(NC(C)=O)c2cc3ccc(C)cc3nc21	inactive
COc1ccc(CNCCSc2nnnn2C)c(OC)c1OC	inactive
CCCN(CCC)Cc1c(C(=O)N/N=C/C(C)=C\c2ccco2)nnn1-c1nonc1N	25.1 µM (active)
Cc1cccc2c(=O)n(C(=O)c3ccccc3)c(N)nc12	inactive
COc1ccc(Nc2cc(C)c3cc(NC(=O)c4cc(OC)cc(OC)c4)ccc3n2)cc1	inactive
COc1ccc(C2=CC(c3cccc(OC)c3)n3nnnc3N2)cc1 (configuration not stated)	inactive
COc1ccc(C(CNC(=O)COc2c(C)cc(C)cc2C)N2CCOCC2)cc1 (configuration not stated)	inactive
Cc1ccc2c(CNCc3ccc(C)o3)c(C(=O)O)n(Cc3ccc(F)cc3)c2c1	35.5 µM (active)
O=C(NCCCN1CCN(c2ccc(F)cc2)CC1)c1ccc2nc(Cc3ccccc3)oc2c1	20 µM (active)
Cc1ccc(C#N)c(SCC(=O)Nc2nccs2)n1	inactive
O=C1OCCN1C(=O)[C@H]1[C@H](c2ccc(Cl)cc2)C(c2cccc(Cl)c2)=NN1c1ccc(Br)cc1	inactive
COc1ccc(Oc2ccc(/C=C/C(=O)c3cccc(OC)c3)cc2[N+](=O)[O-])cc1	39.8 µM (active)
Cc1ccc(SSc2cc(C)ccc2N)c(N)c1	17.8 µM (active)

SMILES	Potency
CCCCN(C(=O)c1ccc2ccccc2c1)c1c(N)n(CCCC)c(=O)[nH]c1=O	inactive
CC(=O)Nc1cc2ccc(OC(C)=O)cc2oc1=O	inactive
O=C(Nc1ccncc1)c1ccc2ccccc2c1	inactive
COCc1c(C(=O)N/N=C/c2c[nH]c3ccccc23)nnn1-c1nonc1N	inactive
CN1CCN(c2ccc(S(=O)(=O)N3CCCCC3)cc2NC(=O)c2cccc([N+](=O)[O-])c2)CC1	inactive
COc1ccc(OC)c(CN2CCN(Cc3cc(=O)oc4cc(O)ccc34)CC2)c1	inactive
Cn1c(/C=C(\C#N)C(N)=S)ccc1-c1ccc(Br)cc1	11.2 µM (active)
COc1ccc(Cc2n[nH]c(=S)n(N)c2=O)cc1	inactive
CNC(=O)c1sc(N2N=C3/C(=C/c4ccccc4)CCCC3C2c2ccccc2)nc1C (configuration not stated)	inactive
Cc1coc2c1C(=O)C(=O)c1c-2ccc2c(C)cccc12	10 µM (active)
Cc1ccc(C2C=C(c3ccccc3)Nc3nc(N4C(=O)CCC4=O)nn32)cc1 (configuration not stated)	inactive
Cc1ccc(/C=N/n2c(S)nnc2-c2ccccn2)o1	inactive
Clc1cccc(Cc2c(-c3ccco3)nc3ccc(Cl)cn23)c1	28.2 µM (active)
CS(=O)(=O)c1ccc(Cl)c(NC(=O)CSc2n[nH]c(-c3cccs3)n2)c1	inactive
Cc1c(-c2ccc(Cl)cc2)c(=O)oc2c(CN3CCN(CCO)CC3)c(O)ccc12	inactive
Cc1ccc(-c2nn(-c3ccccc3)cc2/C=C(\C#N)c2cccc(C#N)c2)o1	inactive
COc1ccc(OC)c(C2CC(=O)N3CN(c4ccccc4F)CSC3=C2C#N)c1 (configuration not stated)	inactive
O=C1c2ccccc2-c2onc3c(N4CCN(CCO)CC4)cc(N4CCN(C(=O)c5ccco5)CC4)c1c23	39.8 µM (active)
O=C(Cc1cccc2ccccc12)Nc1ccc(Br)cc1C(=O)O	inactive
Cc1ccc(NC(=O)c2sc3nc(-c4ccc(F)cc4)ccc3c2N)cc1F	inactive
O=C(Cc1ccccc1)N/N=C/c1cc(Br)cc(Cl)c1O	inactive
CCOc1ccc(S(=O)(=O)N2CCN(C)CC2)cc1NC(=O)c1ccccc1F	inactive

From ChEMBL document CHEMBL1201862, “PubChem BioAssay data set” (2004)
